High-throughput results (PubChem BioAssay)
SW480 rereplic – A quantitative high throughput screen for small molecules that induce DNA re-replication in SW480 colon adenocarcinoma cells; hit rate 1.8% among 340,000; SW480 DNA re-replication, Hoechst DNA content imaging, 48 h; Potency, µM (top dose mostly 46.1 µM), hits mostly activators; note: nearly all actives have a fitted effect of over 55% in size
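Cells (250 per well) received 23 nL compound or DMSO by pin tool and were kept 48 hr at 37 C, 5% CO2. Nuclei were then stained with Hoechst for 40 min and scanned for DNA content.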
ELG1 genotoxic – qHTS screen for small molecules that induce genotoxicity in human embryonic kidney (HEK293T) cells expressing luciferase-tagged ELG1 | HEK293T ELG1-luciferase reporter, luminescence, 16 h | Potency, µM (titrated, usually from 46 µM), usual class: activators | AID 504466, 2011 | hit rate 1.3% among 330,000; note: nearly all actives have a fitted effect of over 60% in size
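Luminescence read-out: rising ELG1-luciferase signal, reflecting elevated ELG1 protein under genetic stress, flags genotoxic compounds. Cells were treated for 16 hr at 37 °C before ONE-Glo detection.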
MCF10A rerep – A quantitative high throughput screen for small molecules that induce DNA re-replication in MCF 10a normal breast cells | MCF 10A DNA re-replication, Hoechst nuclear intensity, 48 h | Potency, µM (series often up to 46.1 µM), most hits filed as activators | hit rate 2.9% among 350,000; note: nearly all actives have a fitted effect of over 50% in size
p53 reactivation – qHTS assay for re-activators of p53 using a Luc reporter. H1299 p53-A138V BP100-luciferase reporter, luminescence, 24 h. Potency, µM (titrated, usually from 92.2 µM), usual class: activators. hit rate 0.063% among 320,000. AID 504706, 2011; note: nearly all actives have a fitted effect of over 45% in size
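p53-null H1299 cells stably carrying temperature-sensitive p53-A138V and a BP100-luciferase reporter were pinned with compounds (4-point, 1:5 series) and held 24 hrs at 37 deg C. Luminescence was read 10 min after detection reagent.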
ELG1 DNA repair – qHTS screen for small molecules that inhibit ELG1-dependent DNA repair in human embryonic kidney (HEK293T) cells expressing luciferase-tagged ELG1; Potency, µM (titrated, usually from 46.1 µM), actives largely listed as inhibitors; hit rate 2.3% among 330,000; AID 504467, 2011; HEK293T ELG1-luciferase reporter, luminescence, 16 h; DNA damage induced by 5-fluorouridine; note: nearly all actives have a fitted effect of over 55% in size
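HEK293T cells expressing luciferase-tagged ELG1 (2,000/well) received 5-Fluorouridine plus compound or DMSO for 16 hr at 37 °C. Luciferase was read by ONE-Glo luminescence after 30 min at room temperature.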
AT treatment – qHTS Assay for Identifying a Potential Treatment of Ataxia-Telangiectasia | hit rate 0.19% among 320,000 | AID 485349, 2010 | Potency, µM (titrated, usually from 57.5 µM), actives largely listed as activators | F2112 A-T fibroblasts, KAP-1 phosphorylation AlphaLISA; neocarzinostatin DNA damage 30 min before lysis; note: nearly all actives have a fitted effect of over 45% in size
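hTERT-immortalized A-T patient fibroblasts (F2112), 500 cells/well in OPTI-MEM, 1% FBS, got compounds for 60 min, then NCS for 30 min at 37C. Lysates were then assayed for phospho-KAP-1 by AlphaLISA (anti-pKAP1 donor, anti-KAP1 acceptor beads), 6 hr at 25C.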
Numbers stand for hits; [ ] = dose if it differs, or a comment. In the library only some 7.1% were active in any assay of this set; here they are far more common. Calls come from the whole dose curve; as a rule, active = well fitted curve in the direction sought with a large enough effect; inconclusive = small, poorly fitted or top-dose-only effect, or another doubt; inactive = no such curve, though single readings can be large; an effect the other way counts as inactive or inconclusive.

How did Nn1c(SCc2ccccc2)nnc1-c1ccccn1 do in these assays?
SW480 rereplic: inactive; ELG1 genotoxic: inconclusive; MCF10A rerep: inactive; p53 reactivation: inactive; ELG1 DNA repair: inconclusive; AT treatment: inactive

Results for O=C(Nc1ccc(-c2nc3ccccc3o2)cc1)c1ccc(N2CCOCC2)c([N+](=O)[O-])c1 ?
SW480 rereplic: inconclusive; ELG1 genotoxic: inactive; MCF10A rerep: inactive; p53 reactivation: inactive; ELG1 DNA repair: inconclusive; AT treatment: inactive

How did COc1ccc(-n2c(SCC#N)nc3c(sc(=S)n3-c3ccccc3)c2=O)c(OC)c1 do in these assays?
SW480 rereplic: inconclusive; ELG1 genotoxic: inactive; MCF10A rerep: inactive; p53 reactivation: inactive; ELG1 DNA repair: inactive; AT treatment: inactive

What do the screens show for `Cc1ccc(N(C(C)C(=O)N2CCC(C)CC2)S(C)(=O)=O)cc1C` (stereo unspecified)?
SW480 rereplic: inconclusive; ELG1 genotoxic: inactive; MCF10A rerep: inactive; p53 reactivation: inactive; ELG1 DNA repair: inactive; AT treatment: inactive

How did Cc1cccn2c(=O)c3cc(C#N)c(=NC(=O)c4cccs4)n(CCCOC(C)C)c3nc12 do in these assays?
SW480 rereplic: 21µM; ELG1 genotoxic: inactive; MCF10A rerep: inconclusive; p53 reactivation: inactive; ELG1 DNA repair: inactive; AT treatment: inactive

What do the screens show for `CCOc1ccc(C(C)=O)cc1COC(=O)c1ccccc1C(=O)N(C)Cc1ccccc1`?
SW480 rereplic: inconclusive; ELG1 genotoxic: inactive; MCF10A rerep: inconclusive; p53 reactivation: inactive; ELG1 DNA repair: inconclusive; AT treatment: inactive

Results for CC(C)=NNc1nc2sc3c(c2c(=O)[nH]1)CC(C)(C)OC3 ?
SW480 rereplic: inconclusive; ELG1 genotoxic: inactive; MCF10A rerep: 12µM; p53 reactivation: inactive; ELG1 DNA repair: inactive; AT treatment: inactive

What do the screens show for `c1ccc(-c2cn(C[C@H]3CC[C@H](Cn4cc(-c5ccccn5)nn4)O3)nn2)nc1`?
SW480 rereplic: inactive; ELG1 genotoxic: inactive; MCF10A rerep: inactive; p53 reactivation: inactive; ELG1 DNA repair: inactive; AT treatment: inactive

What do the screens show for `c1csc(Cc2nn3c(-c4ccncc4)nnc3s2)c1`?
SW480 rereplic: inactive; ELG1 genotoxic: inactive; MCF10A rerep: inactive; p53 reactivation: inactive; ELG1 DNA repair: 10µM; AT treatment: inactive

What do the screens show for `CC(C)(C)c1ccc(CSc2nnc(-c3ccccn3)n2Cc2ccco2)cc1`?
SW480 rereplic: inconclusive; ELG1 genotoxic: inactive; MCF10A rerep: 16.4µM; p53 reactivation: inactive; ELG1 DNA repair: inconclusive; AT treatment: inactive

How did COc1cccc(/C=N/Nc2cc(Cl)nc(C)n2)c1O do in these assays?
SW480 rereplic: 0.29µM; ELG1 genotoxic: inactive; MCF10A rerep: 7.3µM; p53 reactivation: inactive; ELG1 DNA repair: inconclusive; AT treatment: inactive

What do the screens show for `O=C(COC(=O)CC1CCCC1)Nc1cc2c(cc1Cl)C(=O)c1ccccc1C2=O`?
SW480 rereplic: inactive; ELG1 genotoxic: 15µM; MCF10A rerep: inconclusive; p53 reactivation: inactive; ELG1 DNA repair: inconclusive; AT treatment: inactive

Results for O=C(CCSc1ccc(Cl)c(Cl)c1)NC12CC3CC(CC(C3)C1)C2 ?
SW480 rereplic: inconclusive; ELG1 genotoxic: inactive; MCF10A rerep: 18µM; p53 reactivation: inactive; ELG1 DNA repair: inactive; AT treatment: inactive

Results for COc1ccc(/C=C/c2nc(C#N)c(NCCN(C)C)o2)cc1OC ?
SW480 rereplic: inconclusive; ELG1 genotoxic: inactive; MCF10A rerep: inconclusive; ELG1 DNA repair: inactive; AT treatment: inactive

How did O=C(c1ccccc1)c1ccc2nc(N3CCN(C(=O)c4ccco4)CC3)c3nncn3c2c1 do in these assays?
SW480 rereplic: inactive; ELG1 genotoxic: inactive; MCF10A rerep: inactive; p53 reactivation: inactive; ELG1 DNA repair: 21µM; AT treatment: inactive

How did COc1ccccc1NS(=O)(=O)c1cc(C(=O)NCC(C)(C)N2CCOCC2)ccc1C do in these assays?
SW480 rereplic: inactive; ELG1 genotoxic: inactive; MCF10A rerep: inactive; p53 reactivation: inactive; ELG1 DNA repair: inactive; AT treatment: inactive

How did CN(C)CCNC(=O)c1ccc2c(=O)n(Cc3ccc(Cl)cc3)c(=S)[nH]c2c1 do in these assays?
SW480 rereplic: 23.1µM; ELG1 genotoxic: inactive; MCF10A rerep: inconclusive; p53 reactivation: inactive; ELG1 DNA repair: inconclusive; AT treatment: inactive

How did Cc1ccccc1C[C@H](C(=O)O)N1C(=O)c2ccc(C(=O)O)cc2C1=O do in these assays?
AT treatment: inactive

What do the screens show for `NS(=O)(=O)c1ccc(CCNC(=O)CNC(=O)c2ccc(F)cc2)cc1`?
SW480 rereplic: inactive; ELG1 genotoxic: inactive; MCF10A rerep: inconclusive; p53 reactivation: inactive; ELG1 DNA repair: inconclusive; AT treatment: inactive

Results for COc1ccccc1C1CCN(Cc2ccc(Cl)cc2Cl)CC1 ?
SW480 rereplic: inactive; ELG1 genotoxic: inactive; MCF10A rerep: inconclusive; p53 reactivation: inactive; ELG1 DNA repair: inactive; AT treatment: inactive

Results for COc1cccc(CN2CCC(C(=O)Nc3ccc(-c4cccc(C)c4)cc3)CC2)c1O ?
SW480 rereplic: inactive; ELG1 genotoxic: inactive; MCF10A rerep: inconclusive; ELG1 DNA repair: inactive; AT treatment: inactive

Results for COc1ccc(/C=C2\SC(=S)N(CCC(=O)NC3C=CS(=O)(=O)C3)C2=O)cc1 (stereo unspecified) ?
SW480 rereplic: inactive; ELG1 genotoxic: inactive; MCF10A rerep: inconclusive; p53 reactivation: inactive; ELG1 DNA repair: inactive; AT treatment: inactive

What do the screens show for `COC(=O)c1ccc(NC(=O)c2nc(S(=O)(=O)Cc3cccc(C)c3)ncc2Cl)cc1`?
SW480 rereplic: inconclusive; ELG1 genotoxic: inactive; MCF10A rerep: inactive; p53 reactivation: inactive; ELG1 DNA repair: 16.4µM; AT treatment: inactive

How did COc1cc(C(=O)N/N=C(\c2ccccc2)c2ccccn2)cc(OC)c1OC do in these assays?
SW480 rereplic: inconclusive; ELG1 genotoxic: inconclusive; MCF10A rerep: 18µM; p53 reactivation: inconclusive; ELG1 DNA repair: inconclusive; AT treatment: inactive

How did COc1ccccc1NS(=O)(=O)c1cccc(C(=O)N2CC(C)OC(C)C2)c1 (stereo unspecified) do in these assays?
SW480 rereplic: inactive; ELG1 genotoxic: inactive; MCF10A rerep: inactive; p53 reactivation: inactive; ELG1 DNA repair: inconclusive; AT treatment: inactive

How did COc1ccc(OC)c(/C=C/C(=O)Nc2cccc(S(=O)(=O)N3CCCC3)c2)c1 do in these assays?
SW480 rereplic: inactive; ELG1 genotoxic: inactive; MCF10A rerep: 23.1µM; p53 reactivation: inactive; ELG1 DNA repair: inconclusive; AT treatment: inactive

Results for CC(=O)COc1cccc2ccc(/C=C/c3ccc(Br)s3)nc12 ?
SW480 rereplic: inactive; ELG1 genotoxic: inactive; MCF10A rerep: 18µM; ELG1 DNA repair: inactive; AT treatment: inactive
